Records with an inconclusive call do not appear. Calls of active or inactive are those of the source. Calls come from the whole dose curve; as a rule, active = well fitted activation curve with a large enough effect; inconclusive = small, poorly fitted or top-dose-only effect; inactive = flat fitted curve, though single readings scatter.

The test is described as follows: Primary redox qHTS assay for identification of artifact compounds. (AID 1845223).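 Note: 0% = DMSO and 100% = reference compound.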 The following applies: Amplex Red/HRP redox cycling with DTT, fluorescence; series mostly up to 53.8 µM; redox activity (% of DA3003): at the top concentration. An outline of the steps:
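Amplex Red (25 uM) and HRP (250 mU/mL) in HBSS, with compounds for 15 min, then 250 uM DTT for 30 min, room temperature, dark. Fluorescence 525/598 nm read; normalized to DMSO and 10 uM DA3003; Hill fit.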
With `COc1ccccc1N1CCN(CC[C@@](C)(C(=O)C2CCCCC2)c2ccccc2)CC1`, the “redox activity (% of DA3003)” value was 13.6% (inactive).

As to `CC1=C2C[C@@]3(C)C(CCC[C@@H]3C)C(O)C2OC1=O` (some centres undefined), the “redox activity (% of DA3003)” value was -11.8% (inactive).

Take `C=CC(=O)N1CC(N2CCN(C(=O)CNc3cc(C4CC4)c(Cl)cc3O)CC2)C1`: the “redox activity (% of DA3003)” value was -4.37% (inactive).

In the case of `C#CCNCc1cc2cc(OCc3ccccc3)ccc2[nH]1`, the “redox activity (% of DA3003)” value is -3.83% (inactive).

For the molecule `O=S(=O)(c1ccccc1)N(CC(F)(F)F)c1ccc(C(O)(C(F)(F)F)C(F)(F)F)cc1`, the “redox activity (% of DA3003)” value was -0.627% (inactive).

For `COC(=O)c1ccc2c(c1)[nH]c1ncnc(NCCCN3CCCCC3)c12`, the “redox activity (% of DA3003)” value was -4.38% (inactive).

In the case of `COc1ccc2cc(-c3cc(-c4cc(Cl)cc(Cl)c4)nn3C(C)c3ccc(C(=O)NCCC(=O)O)cc3)ccc2c1` (centres undefined), the “redox activity (% of DA3003)” value is 4.21% (inactive).

Consider `N#Cc1cnc2c(Cl)cc(NCc3cn(CCN4CCCCCC4)nn3)cc2c1Nc1ccc(F)c(Cl)c1`, for which the “redox activity (% of DA3003)” value is 17.5% (inactive).

As for `C/C=C/C=C/C=C/C(=O)O[C@@H]1C=C(CO)C(O)(C(=O)OC)[C@@]2(C)CCCC(C)(C)C12` (some centres undefined), the “redox activity (% of DA3003)” value was 5.16% [at 25.6 µM] (inactive).

With `Cc1ccc(C2(C(=O)N3CCC(n4nc(-c5ccccc5)oc4=O)CC3)CC2)cc1`, the “redox activity (% of DA3003)” value was 9.78% (inactive).

In the case of `C=C1C(=O)O[C@@H]2[C@H]1CC[C@H](C)[C@]1(CCC(=O)O1)C2(C)O` (some centres undefined), the “redox activity (% of DA3003)” value is -12.4% (inactive).

`COc1ccccc1N1CCN(c2ncnc3n[nH]c(Br)c23)CC1`: the “redox activity (% of DA3003)” value was -5.49% (inactive).

As for `CC(C)C[C@@H](N)C(=O)N[C@H]1C(=O)N[C@@H](CC(N)=O)C(=O)N[C@H]2C(=O)N[C@H]3C(=O)N[C@H](C(=O)N[C@H](C(=O)O)c4cc(O)cc(O)c4-c4cc3ccc4O)[C@H](O)c3ccc(c(Cl)c3)Oc3cc2cc(c3O[C@@H]2O[C@H](CO)[C@@H](O)[C@H](O)[C@H]2O[C@H]2C[C@](C)(N)[C@H](O)[C@H](C)O2)Oc2ccc(cc2Cl)[C@H]1O`, the “redox activity (% of DA3003)” value is -2.8% [at 25.6 µM] (inactive).

`C=C1C(=O)OC2/C=C(\C)CC/C=C(\C=O)C(OC)C(OC(=O)C(C)CC)C12` (centres undefined): the “redox activity (% of DA3003)” value was 17.1% (inactive).

On to `CC(=O)OC[C@]12[C@H](OC(C)=O)[C@H](OC(=O)c3ccccc3)[C@@H]3[C@@H](OC(C)=O)[C@]1(OC3(C)C)[C@H](C)C[C@H](OC(C)=O)[C@@H]2OC(=O)c1ccccc1`, for which the “redox activity (% of DA3003)” value is 26.5% [at 25.6 µM] (inactive).

As to `CCCC(CCC)C(=O)NCc1ccc2c(cnn2-c2ccccc2OC)c1`, the “redox activity (% of DA3003)” value is 15.2% (inactive).

For `O=C(O)c1cc(N(Cc2ccc(C3CCCCC3)cc2)C(=O)c2ccc(Oc3ccccc3)cc2)ccc1O`, the “redox activity (% of DA3003)” value was 2.06% (inactive).

On to `C=C1CC[C@H]2C(=C)CC[C@H]3C(=C)C(=O)O[C@@H]3[C@@H]12`, for which the “redox activity (% of DA3003)” value was 4.53% (inactive).

With `C=C(C)C(=O)O[C@H]1[C@H]2C(=C)C(=O)O[C@@H]2C[C@@H](C)[C@@H]2O[C@@H]2C(=O)[C@](C)(O)[C@@H]1OC(=O)C(=C)C`, the “redox activity (% of DA3003)” value was -7.49% [at 25.6 µM] (inactive).

Regarding `CC(NC(=O)Cc1cc(F)cc(F)c1)C(=O)NC1C(=O)N(C)c2ccccc2-c2ccccc21` (centres undefined), the “redox activity (% of DA3003)” value was -2.86% (inactive).

As to `O=C(N[C@H]1CCN(C(=O)c2cc(C(F)(F)F)cc(C(F)(F)F)c2)[C@H](Cc2ccc(Cl)cc2)C1)c1ccnc2ccccc12`, the “redox activity (% of DA3003)” value is -2.68% [at 25.6 µM] (inactive).

Take `CC(C)(O)c1ccc2c(c1)ncn2-c1cccc(-c2ccccc2C#N)c1`: the “redox activity (% of DA3003)” value is 4.36% (inactive).

On to `O=c1[nH]c2ccccc2n1CCN1CCN(c2cccc(C(F)(F)F)c2)CC1`, for which the “redox activity (% of DA3003)” value is 6.2% (inactive).

In the case of `CC(=O)CC(=O)Nc1ccc(Cl)c(C(F)(F)F)c1`, the “redox activity (% of DA3003)” value is 14.2% (inactive).

On to `CC(C)n1nc(C#Cc2ccccc2)c2c(N)ncnc21`, for which the “redox activity (% of DA3003)” value was 18.5% (inactive).

As for `Cn1c(=O)c(F)c(Nc2ccc(I)cc2F)c2c(=O)n(CC(O)CO)cnc21` (centres undefined), the “redox activity (% of DA3003)” value is 14.6% (inactive).

In the case of `Cn1ncc(Cl)c1-c1cc(C(=O)N[C@H](CN)Cc2ccc(F)c(F)c2)oc1Cl`, the “redox activity (% of DA3003)” value was -2.71% (inactive).

In the case of `COc1cc(CCc2cc(NC(=O)c3ccc(N4CC(C)NC(C)C4)cc3)n[nH]2)cc(OC)c1` (centres undefined), the “redox activity (% of DA3003)” value was 4.99% (inactive).

On to `O=C(COc1ccc2ccccc2c1Br)Nc1cccnc1`, for which the “redox activity (% of DA3003)” value was 9.97% (inactive).

As for `C=C1C(=O)OC2/C=C(\COC(C)=O)CC/C=C(\C=O)CC(OC(=O)C(C)CC)C12` (centres undefined), the “redox activity (% of DA3003)” value is 8.4% [at 25.6 µM] (inactive).

For `CCCCC1CCN(CCCN2C(=O)CCc3ccccc32)CC1`, the “redox activity (% of DA3003)” value is -0.426% (inactive).

For the molecule `O=C(NCCCc1ccccc1)C1CCC(CNS(=O)(=O)c2cccc3nsnc23)CC1` (centres undefined), the “redox activity (% of DA3003)” value was -3.16% (inactive).

In the case of `C/C(=C\CCC(C)C1=CCC2(C)OC3=C(CC12)C(=O)C(O)CC3)CO` (centres undefined), the “redox activity (% of DA3003)” value was 14.1% (inactive).

Consider `COc1cc(-n2cnc3cc(-c4ccc(Cl)cc4)sc3c2=O)ccc1OCCN1CCCC1`, for which the “redox activity (% of DA3003)” value is 8.04% (inactive).

Consider `CC(=O)O[C@@H]1C[C@@]2(C)C(CC[C@]3(C)C2CC=C2C4CC(C)(C)CC[C@]4(C(=O)O)CC[C@]23C)C(C)(C)[C@H]1O` (some centres undefined), for which the “redox activity (% of DA3003)” value was 14.6% [at 25.6 µM] (inactive).

As for `CC#CC(=O)Nc1ccc2ncnc(Nc3cccc(Br)c3)c2c1`, the “redox activity (% of DA3003)” value was -7.34% (inactive).

On to `O=C(O)c1cccc(-c2ccc(-c3cn(C(=O)N4CCCCC4Cc4ccccc4)nn3)cc2)c1` (centres undefined), for which the “redox activity (% of DA3003)” value is 10.7% (inactive).

With `CCCN(CCc1ccsc1)C1CCc2c(O)cccc2C1` (centres undefined), the “redox activity (% of DA3003)” value is -2.84% (inactive).

As for `Cn1nc(C(C)(C)C)cc1C(=O)N[C@@H](Cc1cccc(Cl)c1)C(=O)NCC#N`, the “redox activity (% of DA3003)” value was 4.66% (inactive).

The values above are taken from PubChem BioAssay (NCATS).
